# Measured values from PubChem BioAssay (NCI).
# Several values for one entry are separate records, joined by “and”; a condition that tells them apart may be missing. Equal values may be shown once. This is part of a sample that, as a whole, favours compounds with a hit. Of some 83,000 tested, about 20% had one in any assay.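 A percent growth of 40 corresponds to 60% growth inhibition; 0 means no net growth; -100 means all cells died. Active threshold: below 10.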 Activity calls are given as the source filed them.
# Columns and labels:
# Assay in all cases: NCI-60 one-dose screen, 48 h (100 = growth as untreated, 0 = no growth, -100 = all killed)
# HCT-15 colon = tested on: HCT-15 colon
# HT29 colon = tested on: HT29 colon
# SNB-75 CNS = tested on: SNB-75 CNS
# SNB-19 CNS = tested on: SNB-19 CNS
# U251 CNS = tested on: U251 CNS
# PC-3 prostate = tested on: PC-3 prostate
# SK-MEL-5 melanoma = tested on: SK-MEL-5 melanoma
# UACC-62 melanoma = tested on: UACC-62 melanoma
# LOX IMVI melanoma = tested on: LOX IMVI melanoma
# SK-MEL-28 melanoma = tested on: SK-MEL-28 melanoma
smiles,measurement,setting,value
O=C(/C=C/c1cccc(Oc2ccc(Cl)cc2)c1)c1ccccc1,growth,HCT-15 colon; 10 µM,80.8% (inactive)
same,growth,HCT-15 colon; 100 µM,-72.6% (active)
same,growth,HT29 colon; 10 µM,84.2% (inactive)
same,growth,HT29 colon; 100 µM,-67% (active)
same,growth,SNB-75 CNS; 10 µM,82.8% (inactive)
same,growth,SNB-75 CNS; 100 µM,-94.8% (active)
same,growth,SNB-19 CNS; 10 µM,90.5% (inactive)
same,growth,SNB-19 CNS; 100 µM,-77.3% (active)
same,growth,U251 CNS; 10 µM,76% (inactive)
same,growth,U251 CNS; 100 µM,-100% (active)
same,growth,PC-3 prostate; 10 µM,84.5% (inactive)
same,growth,PC-3 prostate; 100 µM,-72.3% (active)
same,growth,SK-MEL-5 melanoma; 10 µM,105% (inactive)
same,growth,SK-MEL-5 melanoma; 100 µM,-97.3% (active)
same,growth,UACC-62 melanoma; 10 µM,100% (inactive)
same,growth,UACC-62 melanoma; 100 µM,-71.9% (active)
same,growth,LOX IMVI melanoma; 10 µM,38.2% (inactive)
same,growth,LOX IMVI melanoma; 100 µM,-99.3% (active)
same,growth,SK-MEL-28 melanoma; 10 µM,101% (inactive)
same,growth,SK-MEL-28 melanoma; 100 µM,-82.2% (active)
CC(C)(C)CC(N)=O,growth,HCT-15 colon; 10 µM unless noted,94.9% (inactive)
same,growth,HT29 colon; 10 µM unless noted,102% (inactive)
same,growth,SNB-75 CNS; 10 µM unless noted,96.4% (inactive)
same,growth,SNB-19 CNS; 10 µM unless noted,101% (inactive)
same,growth,U251 CNS; 10 µM unless noted,95.1% (inactive)
same,growth,PC-3 prostate; 10 µM unless noted,97.9% (inactive)
same,growth,SK-MEL-5 melanoma; 10 µM unless noted,94.1% (inactive)
same,growth,UACC-62 melanoma; 10 µM,103% (inactive)
same,growth,UACC-62 melanoma; 100 µM,79.5% (inactive) and 18.4% (inactive)
same,growth,LOX IMVI melanoma; 10 µM unless noted,98.1% (inactive)
same,growth,SK-MEL-28 melanoma; 10 µM unless noted,102% (inactive)
C=C1CCC2C3(C)COC(c4ccc(NC(C)=O)cc4)OC3CCC2(C)C1C/C=C1/C(=O)OCC1O (stereo not drawn),growth,HCT-15 colon; 10 µM unless noted,63.3% (inactive)
same,growth,HT29 colon; 10 µM unless noted,52.2% (inactive)
same,growth,SNB-75 CNS; 10 µM unless noted,63.9% (inactive)
same,growth,SNB-19 CNS; 10 µM unless noted,83.6% (inactive)
same,growth,U251 CNS; 10 µM unless noted,54.7% (inactive)
same,growth,PC-3 prostate; 10 µM unless noted,42.2% (inactive)
same,growth,SK-MEL-5 melanoma; 10 µM unless noted,29% (inactive)
same,growth,UACC-62 melanoma; 10 µM unless noted,81% (inactive)
same,growth,LOX IMVI melanoma; 10 µM unless noted,55.4% (inactive)
CC[C@]12CN3CCc4c([nH]c5ccccc45)[C@@](C(=O)OC)(c4cc5c(cc4OC)N(C)[C@H]4[C@@](O)(C(=O)OC)[C@H](OC(C)=O)[C@]6(CC)C=CCN7CC[C@]54[C@@H]76)CC(C3)[C@H]1O2 (stereo partly drawn),growth,HCT-15 colon; 10 µM unless noted,29% (inactive)
same,growth,HT29 colon; 10 µM unless noted,2.74% (active)
same,growth,SNB-75 CNS; 10 µM unless noted,-2.51% (active)
same,growth,SNB-19 CNS; 10 µM unless noted,26.9% (inactive)
same,growth,U251 CNS; 10 µM unless noted,16% (inactive)
same,growth,PC-3 prostate; 10 µM unless noted,15.5% (inactive)
same,growth,SK-MEL-5 melanoma; 10 µM unless noted,-26.4% (active)
same,growth,UACC-62 melanoma; 10 µM,26.6% (inactive)
same,growth,UACC-62 melanoma; 100 µM,94.4% (inactive) and -98.3% (active)
same,growth,LOX IMVI melanoma; 10 µM unless noted,19.5% (inactive)
NS(=O)(=O)c1ccc(C(=O)N=Nc2c(O)[nH]c3c(F)cccc23)cc1,growth,HCT-15 colon; 10 µM unless noted,105% (inactive)
same,growth,HT29 colon; 10 µM unless noted,99.6% (inactive)
same,growth,SNB-75 CNS; 10 µM unless noted,97.7% (inactive)
same,growth,SNB-19 CNS; 10 µM unless noted,97.4% (inactive)
same,growth,U251 CNS; 10 µM unless noted,98.6% (inactive)
same,growth,PC-3 prostate; 10 µM unless noted,94.9% (inactive)
same,growth,SK-MEL-5 melanoma; 10 µM unless noted,101% (inactive)
same,growth,UACC-62 melanoma; 10 µM unless noted,99.6% (inactive)
same,growth,LOX IMVI melanoma; 10 µM unless noted,98% (inactive)
FC(F)(F)Sc1ccc(/C=C/c2cc(/C=C/c3ccc(SC(F)(F)F)cc3)n(-c3ccccc3)n2)cc1,growth,HCT-15 colon; 10 µM unless noted,100% (inactive)
same,growth,HT29 colon; 10 µM unless noted,95.3% (inactive)
same,growth,SNB-75 CNS; 10 µM unless noted,82% (inactive)
same,growth,SNB-19 CNS; 10 µM unless noted,92.6% (inactive)
same,growth,U251 CNS; 10 µM unless noted,90.4% (inactive)
same,growth,PC-3 prostate; 10 µM unless noted,84.2% (inactive)
same,growth,SK-MEL-5 melanoma; 10 µM unless noted,98.3% (inactive)
same,growth,UACC-62 melanoma; 10 µM unless noted,84.5% (inactive)
same,growth,LOX IMVI melanoma; 10 µM unless noted,97.1% (inactive)
